Data: PubChem BioAssay AID2314 (National Center for Advancing Translational Sciences (NCATS), 2010)
The campaign covered roughly 300,000 compounds. About 37,000 (12%) were called active. For the sample, actives were picked, then their nearest neighbours and some compounds at random. Unmarked numbers belong to inactive results. No stated cut-off is given here; in the data, active means max response mostly above about 13% (no sharp cut-off); inactive means mostly below about 14%.

Assay: Cycloheximide Counterscreen for Small Molecule Inhibitors of Shiga Toxin; further: read at 38.3 µM for the half of the compounds with a filed dose; 0% is about no effect
Conditions: cell reporter, cycloheximide protein synthesis inhibition counterscreen; hits give high values

Q: With `COc1ccc(CN2C(=O)C(C)S/C2=N/N=C/c2ccco2)cc1` (configuration not stated) as the compound, how does the max response read?
A: The max response was 31.9% (active).

Q: With `CC(C(=O)N1CCN(c2ccccc2F)CC1)c1ccc([N+](=O)[O-])cc1` (configuration not stated) as the compound, how does the max response read?
A: Its max response is -0.676%.

Q: With `COc1ccc(C2CC(c3ccccc3)=NN2C(=O)c2ccc(Cl)c([N+](=O)[O-])c2)cc1` (configuration not stated) as the compound, how does the max response read?
A: Its max response is 12.9%.

Q: For `COc1ccc([N+](=O)[O-])cc1C1NN=C(c2cccc3ccccc23)S1` (configuration not stated), which max response is on record?
A: The max response was -2.19%.

Q: Which max response does the source give for `CCOc1ccccc1CNS(=O)(=O)c1cc(-c2cc(C)no2)ccc1C` here?
A: Its max response is 5.17%.

Q: Which max response does the source give for `CN1CCNC(=O)C1CC(=O)NCCC1=CCCCC1` (configuration not stated) here?
A: Its max response is 6.87%.

Q: With `CN(c1ccccc1)S(=O)(=O)c1cccc(NC(=O)Cc2c(F)cccc2Cl)c1` as the compound, how does the max response read?
A: The max response was 10.4%.

Q: Which max response does the source give for `COCCn1c(C)cc(C(=O)CSc2nc3ccccc3c(=O)n2C(C)COC)c1C` (configuration not stated) here?
A: The max response was 13.4%.

Q: With `O=C(CCCN1CCc2[nH]c3ccc(F)cc3c2C1)c1ccc(F)cc1` as the compound, how does the max response read?
A: Its max response is -1.91%.

Q: Which max response does the source give for `COc1cc(S(=O)(=O)N2CCOCC2)ccc1NC(=O)COc1ccc(N(C)S(=O)(=O)c2ccc(C)cc2)cc1` here?
A: Its max response is -7.22%.

Q: Which max response does the source give for `Cc1ccc(N(Cc2ccccc2O)C(=O)c2ccccc2F)cc1` here?
A: The max response was -1.08%.

Q: With `C=CCn1c(SCCOc2ccc(OC)cc2)nnc1C(NC(=O)c1ccc(OC)cc1)C(C)C` (configuration not stated) as the compound, how does the max response read?
A: Its max response is -2.43%.

Q: For `Nc1c(C(=O)c2cccs2)sc2nsc(SCCN3CCCCC3)c12`, which max response is on record?
A: The max response was 24.4% (active).

Q: For `O=C(CCNC(=O)C1CCN(S(=O)(=O)c2ccccc2)CC1)NC1CC1`, which max response is on record?
A: Its max response is 11.4%.

Q: For `O=S(=O)(NC1CC2CCC1C2)c1ccc(Cl)cc1` (configuration not stated), which max response is on record?
A: Its max response is -1.85%.

Q: With `CC(C)c1ccc(OCC(=O)N2CCN(C)CC2)c(Br)c1` as the compound, how does the max response read?
A: Its max response is 11.3% (active).

Q: For `CN1CCN(NC(=O)Nc2ccc(Br)cc2)CC1`, which max response is on record?
A: The max response was 24.2% (active).

Q: With `Cc1ccc(C(=O)N/C(=C/c2cccs2)C(=O)N2CCCCC2)cc1` as the compound, how does the max response read?
A: The max response was 13.7%.

Q: For `CC(C)(C)c1csc(NC2=NS(=O)(=O)c3ccccc32)n1`, which max response is on record?
A: The max response was 26.2% (active).

Q: Which max response does the source give for `COc1ccc(C(=O)Nc2ccc3nc(N4CCCCC4)cc(C)c3c2)cc1OC` here?
A: The max response was -1.84%.

Q: With `Cc1ccc2cc(CCNC(=O)c3c(-c4ccccc4Cl)noc3C)c(=O)[nH]c2c1` as the compound, how does the max response read?
A: Its max response is -3.51%.

Q: Which max response does the source give for `CCC1=NN2C(=N)/C(=C/c3cc(C)n(-c4ccccc4)c3C)C(=O)N=C2S1` here?
A: Its max response is 4.37%.

Q: With `Cc1occc1C(=O)NNC(=S)NCC(C)C` as the compound, how does the max response read?
A: The max response was -3.12%.

Q: With `Cc1cccc(NC(=O)c2ccc3nsnc3c2)c1C` as the compound, how does the max response read?
A: The max response was 10.4% (active).

Q: Which max response does the source give for `O=C(NC(=S)Nc1ccc(Cl)cc1Cl)C1CC1` here?
A: The max response was 39.5% (active).

Q: Which max response does the source give for `CCOC(=O)c1oc2ccccc2c1NC(=O)c1cccs1` here?
A: The max response was -3.1%.

Q: For `O=C1Nc2cc(C(=O)N3CCC(N4CCCCC4)CC3)ccc2S/C1=C\c1ccccc1`, which max response is on record?
A: The max response was -5.33%.

Q: Which max response does the source give for `O=C(COC(=O)CCc1nc2ccccc2c(=O)[nH]1)Nc1ccc(N2CCOCC2)cc1` here?
A: Its max response is 2.13%.

Q: Which max response does the source give for `c1ccc(C2CNCc3c2ccc2ccccc32)cc1` (configuration not stated) here?
A: Its max response is -1.66%.

Q: For `COc1ccc2c(c1)c1nc3n(c(=O)c1n2CC(=O)Nc1ccccc1)CCS3`, which max response is on record?
A: Its max response is -2.14%.

Q: Which max response does the source give for `COc1cc2ccccc2cc1C(=O)Nc1ccc(NC(=O)c2cccs2)cc1` here?
A: The max response was -2.59%.

Q: With `O=C(c1ccccc1F)N(Cc1ccccc1)Cc1ccccc1` as the compound, how does the max response read?
A: The max response was -2.08%.

Q: Which max response does the source give for `Cc1ccc(Cl)cc1NC(=O)c1ccccn1` here?
A: Its max response is 19.9% (active).

Q: Which max response does the source give for `CCOc1ccc(NC(=O)CCC(=O)NNC(=O)NC2CCCCC2)cc1` here?
A: Its max response is -3.92%.

Q: With `O=C(CSc1nccc(=O)[nH]1)Nc1ccc(N2CCOCC2)c(Cl)c1` as the compound, how does the max response read?
A: The max response was -2.31%.

Q: Which max response does the source give for `CC(C)[C@H](NC(=O)N1CCn2c1nc1ccccc12)C(=O)NCc1ccc2c(c1)OCO2` here?
A: The max response was 7.58%.

Q: With `O=C(c1cc(C(=O)N2CCN(c3ccc(F)cc3)CC2)cc([N+](=O)[O-])c1)N1CCN(c2ccc(F)cc2)CC1` as the compound, how does the max response read?
A: The max response was 1.24%.

Q: Which max response does the source give for `O=C(NCCNc1ccccc1[N+](=O)[O-])c1ccccc1F` here?
A: Its max response is 46.4% (active).

Q: For `CCOCCCN1C(=O)C2C(C(=O)Nc3ccc(OCC)cc3)C3C=CC2(O3)C1C(=O)NC1CCCCC1` (configuration not stated), which max response is on record?
A: Its max response is -3.23%.

Q: With `Cc1ccc(C(=O)N(CC(=O)NC2CCCC2)c2ccc(F)cc2)s1` as the compound, how does the max response read?
A: The max response was -2.41%.

Q: Which max response does the source give for `CCc1ccc(NC(=O)NC(C)c2ccc3c(c2)OCO3)cc1` (configuration not stated) here?
A: Its max response is 0.596%.

Q: With `COc1ccccc1OCc1nc2ccccc2s1` as the compound, how does the max response read?
A: Its max response is 27.4% (active).

Q: With `CC1CCN(C(=O)/C(=C\c2ccccc2)NC(=O)c2ccccc2)CC1` as the compound, how does the max response read?
A: The max response was -1.41%.

Q: With `Cc1ccc(C)c(NC(=S)NCC(c2cccnc2)N2CCOCC2)c1` (configuration not stated) as the compound, how does the max response read?
A: The max response was -3.15%.

Q: With `Cc1cccc(CSc2nnc(C)c(=O)n2N)c1` as the compound, how does the max response read?
A: The max response was -1.39%.

Q: With `Cc1cc(-c2nnc(SCC(=O)Nc3ccc(F)cc3)n2N)n[nH]1` as the compound, how does the max response read?
A: The max response was 0.984%.

Q: For `COc1ccc(CN(C)Cc2nc3cc(OC)c(OC)cc3c(=O)[nH]2)c(OC)c1`, which max response is on record?
A: Its max response is -2.17%.
